9 molecules from PubChem BioAssay (NCI) can be followed below.

The structures appear in SMILES notation. About 83,000 compounds went through this panel and 20% of them were active in at least one assay; those are over-represented in the sample as a whole.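 Testing used 96-well plates and a 48-hour single-concentration exposure. Example: -40 means 40% of the starting cells died.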 Values without a mark were called inactive. Activity calls are given as the source filed them. How the source made its calls: active means growth percent below 10; inactive means the rest.

Some test systems named below: RPMI-8226 leukemia; OVCAR-8 ovarian; OVCAR-5 ovarian; OVCAR-4 ovarian; SK-OV-3 ovarian; IGROV1 ovarian; OVCAR-3 ovarian; HS 578T breast; NCI/ADR-RES ovarian; T-47D breast; BT-549 breast; MDA-MB-435 melanoma; SW-620 colon; MCF7 breast; HCT-116 colon; HCC-2998 colon; KM12 colon.
Holding throughout (experiment): NCI-60 one-dose screen, 48 h (100 = growth as untreated, 0 = no growth, -100 = all killed)
Details in all cases: 10 µM unless noted

With `COc1cccc(C2C(C#N)=C(N)Oc3cc(OC)ccc32)c1` (stereo not drawn), the growth in the experiment with RPMI-8226 leukemia is 9.12% (active); with OVCAR-8 ovarian, 3.88% (active); in the experiment on OVCAR-5 ovarian, 34.4%; in the experiment on OVCAR-4 ovarian, 59.3%; in the experiment with SK-OV-3 ovarian, 3.13% (active); in the experiment with IGROV1 ovarian it was 10.9%. The growth in the experiment with OVCAR-3 ovarian was -28.9% (active); in the experiment on HS 578T breast, 11.3%; with NCI/ADR-RES ovarian, 3.99% (active); with T-47D breast it was 55.8%; in the experiment with BT-549 breast, 15.8%; in the experiment on MDA-MB-435 melanoma, -47.7% (active). Besides, the growth was 26% in the experiment with SW-620 colon; 17.1% in the experiment on MCF7 breast; 7.04% (active) with HCT-116 colon; 0.0782% (active) in the experiment on HCC-2998 colon; 4.36% (active) in the experiment with KM12 colon.

As for `c1ccc(-c2nnc(Nc3nnc(-c4ccccc4)s3)s2)cc1`, the growth in the experiment on RPMI-8226 leukemia is 87.8%; with OVCAR-8 ovarian, 103%; in the experiment with OVCAR-5 ovarian it was 100%; with OVCAR-4 ovarian, 101%; with SK-OV-3 ovarian, 96.8%; in the experiment on IGROV1 ovarian, 86.7%. Moreover, the growth was 105% in the experiment with OVCAR-3 ovarian; 100% in the experiment with HS 578T breast; 118% with NCI/ADR-RES ovarian; 93.8% with T-47D breast; 106% in the experiment on BT-549 breast; 106% with MDA-MB-435 melanoma. The growth in the experiment on SW-620 colon is 98%; with MCF7 breast, 67.6%; with HCT-116 colon, 97.9%; with HCC-2998 colon it was 108%; with KM12 colon it was 113%.

Take `COc1ccc(CCN2CCCN3C2=Nc2ccccc2S3(=O)=O)cc1`: the growth in the experiment on RPMI-8226 leukemia was 29.9%; with OVCAR-8 ovarian, 36.2%; in the experiment with OVCAR-5 ovarian, 43.4%; with OVCAR-4 ovarian, 54.1%; in the experiment on SK-OV-3 ovarian, 48.6%; in the experiment on IGROV1 ovarian, 50.8%. The growth is 6.69% (active) with OVCAR-3 ovarian; 39.5% with HS 578T breast; 15.8% with NCI/ADR-RES ovarian; 44.7% with T-47D breast; 50.2% with BT-549 breast; -5.64% (active) in the experiment with MDA-MB-435 melanoma. Besides, the growth with SW-620 colon is 28%; in the experiment with MCF7 breast, 19.3%; in the experiment on HCT-116 colon, 17.4%; in the experiment on HCC-2998 colon, 21.7%; in the experiment with KM12 colon, 25.8%.

For the molecule `Oc1ccccc1/C=N\Nc1ccccc1`, the growth was 43.7% in the experiment on RPMI-8226 leukemia; 52% in the experiment on OVCAR-8 ovarian; 55.5% with OVCAR-5 ovarian; 84% in the experiment with OVCAR-4 ovarian; 108% in the experiment on SK-OV-3 ovarian; 57.3% with IGROV1 ovarian. Moreover, the growth in the experiment on OVCAR-3 ovarian is 79.1%; with HS 578T breast, 80.8%; in the experiment on NCI/ADR-RES ovarian, 44.1%; in the experiment on T-47D breast it was 44.5%; with BT-549 breast, 65.1%; with MDA-MB-435 melanoma, 28.6%. Also, the growth in the experiment with SW-620 colon is 34.5%; with MCF7 breast, 61.1%; with HCT-116 colon, 68.6%; in the experiment with HCC-2998 colon, 79.6%; in the experiment with KM12 colon it was 19.8%.

For `O=C1/C(=C/c2ccc([N+](=O)[O-])o2)Oc2ccc(Br)cc21`, the growth was 84.2% in the experiment on RPMI-8226 leukemia; 6.99% (active) in the experiment on OVCAR-8 ovarian; 105% in the experiment on OVCAR-5 ovarian; 5.15% (active) in the experiment with OVCAR-4 ovarian; 92.1% in the experiment on SK-OV-3 ovarian; -17.9% (active) in the experiment with IGROV1 ovarian. The growth is -43.1% (active) in the experiment on OVCAR-3 ovarian; 106% in the experiment on HS 578T breast; 98.3% in the experiment with NCI/ADR-RES ovarian; 58% in the experiment on T-47D breast; -54.1% (active) in the experiment on BT-549 breast; -40.7% (active) with MDA-MB-435 melanoma. Also, the growth in the experiment with SW-620 colon was -70.5% (active); in the experiment with MCF7 breast, 16.7%; in the experiment with HCT-116 colon, -64% (active); with HCC-2998 colon, 102%; with KM12 colon it was 87.1%.

As for `O=C1/C(=C/c2ccc3cccc(Cl)c3n2)SC(=S)N1CCc1ccc(O)cc1`, the growth in the experiment on RPMI-8226 leukemia was 82.2%; in the experiment with OVCAR-8 ovarian, 92.3%; in the experiment on OVCAR-5 ovarian, 106%; in the experiment with OVCAR-4 ovarian, 96.6%; with SK-OV-3 ovarian it was 93.2%; with IGROV1 ovarian, 47%. Further, the growth with OVCAR-3 ovarian is 75.7%; with HS 578T breast, 73.8%; in the experiment on NCI/ADR-RES ovarian it was 93%; in the experiment with T-47D breast it was 65.5%; in the experiment with BT-549 breast, 95.2%; in the experiment with MDA-MB-435 melanoma, 85.5%. In addition, the growth is 95% in the experiment on SW-620 colon; 86.3% in the experiment with MCF7 breast; 99.2% with HCT-116 colon; 118% with HCC-2998 colon; 84.8% in the experiment with KM12 colon.

With `COc1ccc2c(c1)C(=O)/C(=C/c1ccc([N+](=O)[O-])s1)O2`, the growth with RPMI-8226 leukemia is -12% (active); in the experiment on OVCAR-8 ovarian it was -5.24% (active); in the experiment on OVCAR-5 ovarian, 32.9%; in the experiment with OVCAR-4 ovarian it was -45% (active); in the experiment with SK-OV-3 ovarian it was 74.6%; with IGROV1 ovarian it was -58.3% (active). In addition, the growth in the experiment on OVCAR-3 ovarian was -35.7% (active); in the experiment on HS 578T breast, -6.61% (active); in the experiment on NCI/ADR-RES ovarian, 27.3%; with T-47D breast, -49.1% (active); in the experiment on BT-549 breast, -52.9% (active); in the experiment on MDA-MB-435 melanoma, -70.4% (active). Further, the growth in the experiment with SW-620 colon is -69.7% (active); with MCF7 breast, 3% (active); in the experiment on HCT-116 colon, -0.508% (active); with HCC-2998 colon, -6.91% (active); in the experiment on KM12 colon, -19.3% (active).

For `C/C(=N/N=C(N)N)c1ccc(Cl)cc1`, the growth with RPMI-8226 leukemia is 89.8%; in the experiment on OVCAR-8 ovarian it was 110%; in the experiment on OVCAR-5 ovarian, 87.8%; in the experiment with OVCAR-4 ovarian it was 92.9%; with SK-OV-3 ovarian, 89.5%; in the experiment with IGROV1 ovarian, 14.6%. The growth in the experiment on OVCAR-3 ovarian is 110%; with HS 578T breast it was 272%; in the experiment on NCI/ADR-RES ovarian, 86.5%; in the experiment on T-47D breast, 79.3%; with BT-549 breast, -0.709% (active); in the experiment with MDA-MB-435 melanoma it was 71.7%. Further, the growth with SW-620 colon was 112%; in the experiment with MCF7 breast, 83.9%; in the experiment on HCT-116 colon, 85.7%; in the experiment on HCC-2998 colon it was 57.8%; with KM12 colon, 93.2%.

Turning to `O=C1C(=O)c2ccc(Br)cc2-c2cc(Br)ccc21`, the growth in the experiment with RPMI-8226 leukemia is 25.9%; with OVCAR-8 ovarian it was -1.14% (active); with OVCAR-5 ovarian, 113%; in the experiment on OVCAR-4 ovarian it was -99% (active); with SK-OV-3 ovarian it was 81%; in the experiment on IGROV1 ovarian, 68.7%. For the same molecule, the growth in the experiment with OVCAR-3 ovarian is -48.6% (active); with HS 578T breast it was 86.4%; in the experiment on NCI/ADR-RES ovarian, -29.2% (active); in the experiment on T-47D breast it was 20%; in the experiment on BT-549 breast, 63%; in the experiment on MDA-MB-435 melanoma, 20.5%. The growth in the experiment on SW-620 colon was -1.44% (active); in the experiment on MCF7 breast it was 0.468% (active); in the experiment on HCT-116 colon, -71.9% (active); in the experiment with HCC-2998 colon, 87%; with KM12 colon, 73.1%.
